Source: ChEMBL document CHEMBL3988442, “University of Dundee, Small-Polar-MMV Screening Library” (2021)
For some assays here: Results with a measured potency or affinity are listed apart.

What was measured:
Design in all cases: scale not given: direction of the effect not stated beside the values
[1] = target: Protein translocase subunit SecA (Escherichia coli (strain K12)) (UniProt P10408); assay: Assay to Identify E. coli SecA ATPase Inhibitors; format: functional; settings: 30 µM
[2] = target: T1, Ubiquitin-activating enzyme e1, putative (Leishmania donovani (strain BPK282A1)) (UniProt E9BSI1); assay: Leishmania donovani Ubiquitin Activating Enzyme (LdE1); format: functional; settings: 30 µM
T1 sequence (whole entry): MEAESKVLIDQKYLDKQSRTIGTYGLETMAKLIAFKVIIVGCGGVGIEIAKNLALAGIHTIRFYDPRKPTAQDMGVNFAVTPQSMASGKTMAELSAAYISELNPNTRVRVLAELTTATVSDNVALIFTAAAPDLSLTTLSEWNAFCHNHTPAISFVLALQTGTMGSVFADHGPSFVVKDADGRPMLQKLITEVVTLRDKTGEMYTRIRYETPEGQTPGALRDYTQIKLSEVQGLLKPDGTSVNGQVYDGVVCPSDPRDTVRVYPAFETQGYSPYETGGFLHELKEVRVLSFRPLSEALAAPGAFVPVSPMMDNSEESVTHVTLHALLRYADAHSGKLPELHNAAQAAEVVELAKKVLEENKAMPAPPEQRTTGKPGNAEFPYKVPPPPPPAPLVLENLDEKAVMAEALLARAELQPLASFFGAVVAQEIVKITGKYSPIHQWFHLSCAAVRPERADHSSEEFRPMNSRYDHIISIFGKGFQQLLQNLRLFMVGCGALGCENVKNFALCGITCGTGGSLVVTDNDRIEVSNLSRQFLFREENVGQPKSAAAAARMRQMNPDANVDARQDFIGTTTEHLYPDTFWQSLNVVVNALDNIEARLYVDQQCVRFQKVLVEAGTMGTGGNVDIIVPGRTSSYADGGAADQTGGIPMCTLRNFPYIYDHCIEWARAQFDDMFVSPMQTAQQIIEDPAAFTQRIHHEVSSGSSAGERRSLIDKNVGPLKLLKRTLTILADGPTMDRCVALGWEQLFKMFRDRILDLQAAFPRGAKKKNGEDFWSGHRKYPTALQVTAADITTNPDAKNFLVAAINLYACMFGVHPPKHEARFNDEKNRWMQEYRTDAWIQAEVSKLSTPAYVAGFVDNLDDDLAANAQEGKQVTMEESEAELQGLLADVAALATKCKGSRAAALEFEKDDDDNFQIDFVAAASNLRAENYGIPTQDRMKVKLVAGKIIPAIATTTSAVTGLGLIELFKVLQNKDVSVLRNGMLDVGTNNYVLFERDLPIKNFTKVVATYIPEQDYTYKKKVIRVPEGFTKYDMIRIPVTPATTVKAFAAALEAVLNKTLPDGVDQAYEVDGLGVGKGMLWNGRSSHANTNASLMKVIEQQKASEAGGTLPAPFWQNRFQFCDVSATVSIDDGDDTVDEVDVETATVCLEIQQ

[3] = target: AMP-activated protein kinase, AMPK (Homo sapiens) (UniProt P54646+O43741+P54619+Q9UGJ0+Q9Y478+Q13131+Q9UGI9); assay: AMP-dependent Kinase enzyme assay. An in vitro enzyme assay that detects ADP turnover that is directly proportional to AMPK activity. This uses naive AMPK that is activated during the assay with MK-8722; format: functional; settings: 30 µM
[4] = target: Sialic acid-binding Ig-like lectin 9 (Homo sapiens) (UniProt Q9Y336); assay: Hs-Siglec9 ALPHAscreen SOP 20170721; settings: 10 µM
Chain of Sialic acid-binding Ig-like lectin 9 (Homo sapiens) (Q9Y336 whole entry): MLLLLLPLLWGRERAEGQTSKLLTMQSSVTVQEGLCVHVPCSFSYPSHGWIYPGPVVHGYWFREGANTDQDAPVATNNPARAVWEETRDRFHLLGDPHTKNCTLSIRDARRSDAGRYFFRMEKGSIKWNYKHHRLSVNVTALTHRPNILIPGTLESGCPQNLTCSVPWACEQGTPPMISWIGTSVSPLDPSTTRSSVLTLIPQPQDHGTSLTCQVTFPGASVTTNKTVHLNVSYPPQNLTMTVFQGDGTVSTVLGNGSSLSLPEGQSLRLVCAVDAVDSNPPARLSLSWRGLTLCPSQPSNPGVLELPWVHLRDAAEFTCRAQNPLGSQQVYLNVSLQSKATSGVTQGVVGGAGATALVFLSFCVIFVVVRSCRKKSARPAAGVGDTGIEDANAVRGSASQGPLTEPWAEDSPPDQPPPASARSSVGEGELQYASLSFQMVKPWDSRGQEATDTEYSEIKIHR

Trypanosoma cruzi = assay: Trypanosoma cruzi phosphomannomutase and mannose-1-phosphate guanylyltransferase assay; format: functional; settings: 10 µM
[5] = target: T2, Arginase-2, mitochondrial (Homo sapiens) (UniProt P78540); assay: in vitro enzyme assay to detect the production of urea directly proportional to the activity of Arginase II; format: functional; settings: 33.3 µM; note: in the data most compounds retested in dose-response had high values
T2 sequence (whole entry): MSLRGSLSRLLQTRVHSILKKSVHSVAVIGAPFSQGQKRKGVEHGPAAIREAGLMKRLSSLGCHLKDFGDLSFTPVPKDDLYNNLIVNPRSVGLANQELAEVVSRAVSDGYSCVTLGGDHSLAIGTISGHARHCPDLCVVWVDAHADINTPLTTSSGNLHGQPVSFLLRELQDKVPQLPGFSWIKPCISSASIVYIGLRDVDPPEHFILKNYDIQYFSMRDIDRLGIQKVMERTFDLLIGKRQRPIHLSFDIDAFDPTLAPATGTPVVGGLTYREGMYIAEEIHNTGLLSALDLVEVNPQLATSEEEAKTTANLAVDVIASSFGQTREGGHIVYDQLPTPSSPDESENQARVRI

[6] = target: T3, Proteasome subunit beta (Trypanosoma cruzi) (UniProt O96673); assay: Trypanosoma cruzi proteasome chymotrypsin-like activity (TcProtChymo) assay.; note: in the data most compounds retested in dose-response had high values; format: functional; settings: 9.37 µM
T3 sequence (whole entry): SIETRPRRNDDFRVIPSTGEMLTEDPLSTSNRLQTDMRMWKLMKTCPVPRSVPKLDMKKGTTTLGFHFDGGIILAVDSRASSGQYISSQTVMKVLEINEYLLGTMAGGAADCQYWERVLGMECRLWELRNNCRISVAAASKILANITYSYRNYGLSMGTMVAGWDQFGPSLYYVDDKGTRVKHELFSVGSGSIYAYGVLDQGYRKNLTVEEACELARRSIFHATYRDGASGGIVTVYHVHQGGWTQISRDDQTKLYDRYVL

Homo sapiens = organism: Homo sapiens; assay: To identify inhibition of the IFN signalling (Jak-Stat) pathway via expression of an eGFP reporter gene under the control of an IFN-stimulated response element (ISRE) containing MxA promoter.; format: functional; settings: 30 µM
[7] = target: T4, Tyrosyl-tRNA synthetase, putative (Trypanosoma cruzi (strain CL Brener)) (UniProt Q4DSP6); assay: Trypanosoma cruzi tyrosyl tRNA synthetase (TcYRS) _High Tyrosine SOP; format: functional; settings: 30 µM; note: in the data most compounds retested in dose-response had high values
T4 sequence (whole entry): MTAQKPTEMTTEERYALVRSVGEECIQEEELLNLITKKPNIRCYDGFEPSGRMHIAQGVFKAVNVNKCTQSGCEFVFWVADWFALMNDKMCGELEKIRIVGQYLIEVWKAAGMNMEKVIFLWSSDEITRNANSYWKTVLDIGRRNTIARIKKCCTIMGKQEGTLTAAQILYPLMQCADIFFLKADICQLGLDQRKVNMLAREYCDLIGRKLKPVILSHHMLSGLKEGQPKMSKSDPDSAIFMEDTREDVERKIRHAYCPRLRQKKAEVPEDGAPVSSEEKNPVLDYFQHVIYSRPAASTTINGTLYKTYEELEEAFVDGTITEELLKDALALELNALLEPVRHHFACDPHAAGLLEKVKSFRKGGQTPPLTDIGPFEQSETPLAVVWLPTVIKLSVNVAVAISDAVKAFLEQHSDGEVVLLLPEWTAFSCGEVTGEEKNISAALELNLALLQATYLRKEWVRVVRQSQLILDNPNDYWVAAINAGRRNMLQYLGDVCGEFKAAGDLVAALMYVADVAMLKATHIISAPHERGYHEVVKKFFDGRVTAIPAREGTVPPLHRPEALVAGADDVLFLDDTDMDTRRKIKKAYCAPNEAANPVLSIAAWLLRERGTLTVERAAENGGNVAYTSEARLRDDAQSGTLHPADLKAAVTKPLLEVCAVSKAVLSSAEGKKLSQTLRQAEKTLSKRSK

[8] = target: T4, Tyrosyl-tRNA synthetase, putative (Trypanosoma cruzi (strain CL Brener)); assay: Trypanosoma cruzi tyrosyl tRNA synthetase (TcYRS) SOP; format: functional; settings: 30 µM
[9] = target: Chromo domain-containing protein 1 (Saccharomyces cerevisiae (strain ATCC 204508 / S288c) (Baker's yeast)) (UniProt P32657); assay: ScCHD-1 Enzyme Inhibition Assay; format: functional; settings: 30 µM; note: in the data most compounds retested in dose-response had high values
Chain of Chromo domain-containing protein 1 (Saccharomyces cerevisiae (strain ATCC 204508 / S288c) (Baker's yeast)) (P32657 whole entry, the tested form may be a part): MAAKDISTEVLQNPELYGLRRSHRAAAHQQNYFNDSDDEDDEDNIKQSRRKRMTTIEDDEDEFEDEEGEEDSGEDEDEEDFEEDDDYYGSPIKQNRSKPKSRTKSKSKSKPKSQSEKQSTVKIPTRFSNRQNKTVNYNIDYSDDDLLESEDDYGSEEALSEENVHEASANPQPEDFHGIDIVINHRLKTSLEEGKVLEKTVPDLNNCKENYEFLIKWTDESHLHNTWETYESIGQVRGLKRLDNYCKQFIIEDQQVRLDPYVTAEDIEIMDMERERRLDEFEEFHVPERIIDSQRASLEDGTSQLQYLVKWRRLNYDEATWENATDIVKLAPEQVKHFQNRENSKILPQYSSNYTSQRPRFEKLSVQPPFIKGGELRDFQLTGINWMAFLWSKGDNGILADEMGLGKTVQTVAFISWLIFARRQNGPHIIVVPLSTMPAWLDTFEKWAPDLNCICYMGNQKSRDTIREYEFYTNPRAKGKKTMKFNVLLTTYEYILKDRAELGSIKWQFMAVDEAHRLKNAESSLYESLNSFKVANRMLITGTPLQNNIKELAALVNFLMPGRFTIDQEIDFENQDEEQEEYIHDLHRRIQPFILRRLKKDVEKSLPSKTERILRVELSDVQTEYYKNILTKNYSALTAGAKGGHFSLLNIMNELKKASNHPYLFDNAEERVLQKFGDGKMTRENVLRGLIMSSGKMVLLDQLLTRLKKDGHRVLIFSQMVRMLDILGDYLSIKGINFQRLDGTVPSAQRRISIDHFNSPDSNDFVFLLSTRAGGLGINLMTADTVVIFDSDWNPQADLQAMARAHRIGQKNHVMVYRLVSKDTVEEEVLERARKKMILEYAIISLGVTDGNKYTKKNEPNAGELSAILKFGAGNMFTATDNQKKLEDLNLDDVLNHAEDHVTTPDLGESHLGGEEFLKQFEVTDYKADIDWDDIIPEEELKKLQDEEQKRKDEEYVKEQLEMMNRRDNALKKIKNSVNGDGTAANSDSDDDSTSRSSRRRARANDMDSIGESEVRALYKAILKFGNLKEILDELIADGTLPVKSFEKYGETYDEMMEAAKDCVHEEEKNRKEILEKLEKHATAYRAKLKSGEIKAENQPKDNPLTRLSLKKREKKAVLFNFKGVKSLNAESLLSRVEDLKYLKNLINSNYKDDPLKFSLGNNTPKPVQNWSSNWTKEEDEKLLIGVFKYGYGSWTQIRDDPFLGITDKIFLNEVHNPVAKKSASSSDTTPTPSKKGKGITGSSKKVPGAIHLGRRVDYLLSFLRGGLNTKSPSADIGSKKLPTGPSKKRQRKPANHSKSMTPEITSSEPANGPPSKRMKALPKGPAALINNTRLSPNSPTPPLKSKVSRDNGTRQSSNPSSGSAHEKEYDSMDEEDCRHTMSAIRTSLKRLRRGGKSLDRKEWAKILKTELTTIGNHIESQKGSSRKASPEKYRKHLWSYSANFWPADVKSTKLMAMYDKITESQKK

Chain of Protein translocase subunit SecA (Escherichia coli (strain K12)) (P10408 whole entry): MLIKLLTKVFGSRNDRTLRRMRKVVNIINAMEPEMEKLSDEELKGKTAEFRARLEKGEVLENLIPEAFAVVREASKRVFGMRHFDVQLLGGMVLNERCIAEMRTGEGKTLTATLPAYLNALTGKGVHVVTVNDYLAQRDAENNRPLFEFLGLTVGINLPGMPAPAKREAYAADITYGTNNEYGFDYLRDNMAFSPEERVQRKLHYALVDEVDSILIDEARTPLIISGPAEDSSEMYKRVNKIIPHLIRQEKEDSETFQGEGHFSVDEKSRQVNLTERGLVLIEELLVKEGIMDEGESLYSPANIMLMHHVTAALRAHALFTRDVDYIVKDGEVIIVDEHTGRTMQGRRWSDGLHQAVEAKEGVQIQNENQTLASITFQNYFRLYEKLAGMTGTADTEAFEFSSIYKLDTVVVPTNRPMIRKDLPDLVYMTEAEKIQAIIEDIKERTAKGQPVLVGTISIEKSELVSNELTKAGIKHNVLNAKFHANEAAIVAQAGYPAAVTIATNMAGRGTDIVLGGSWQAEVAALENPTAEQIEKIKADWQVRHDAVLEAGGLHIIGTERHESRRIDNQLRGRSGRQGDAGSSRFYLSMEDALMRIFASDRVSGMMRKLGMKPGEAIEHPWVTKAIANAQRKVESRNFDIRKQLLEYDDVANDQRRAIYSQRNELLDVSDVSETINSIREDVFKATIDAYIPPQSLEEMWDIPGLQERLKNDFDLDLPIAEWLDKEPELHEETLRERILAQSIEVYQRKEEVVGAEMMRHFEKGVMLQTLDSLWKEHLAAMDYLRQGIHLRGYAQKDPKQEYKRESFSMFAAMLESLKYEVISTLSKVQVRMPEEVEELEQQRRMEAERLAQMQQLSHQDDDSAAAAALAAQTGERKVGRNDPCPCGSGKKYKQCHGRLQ

| Compound | Percent Effect [1] [%] | Percent Effect [2] [%] | Percent Effect [3] [%] | Percent Effect [4] [%] | Percent Effect (Trypanosoma cruzi) [%] | Percent Effect [5] [%] | Percent Effect [6] [%] | Percent Effect (Homo sapiens) [%] | Percent Effect [7] [%] | Percent Effect [8] [%] | Percent Effect [9] [%] |
| --- | --- | --- | --- | --- | --- | --- | --- | --- | --- | --- | --- |
| Cc1cc(NC(=O)Cn2cc(C#N)c(=O)c3cc(Br)ccc32)no1 | -5.99 | -45.3 | -1.25 | 3.63 | -1.27 | -9.9 | 13.8 | 19.5 | -14.8 | -60.5 | 80.7 |
| Cn1nc(CNC(=O)C2CC2)cc1C1CC1 | -5.14 | 18.2 | 3.71 | 7.61 | 2.27 | -4.52 | 4 | 6.02 | 0 | 11.5 | -7.39 |
| CC(NC(=O)NCCCNS(C)(=O)=O)c1ccncc1 (configuration not stated) | -4.34 | 6.33 | 4.73 | 0.18 | -2.97 | -1.5 | 8.4 | -9.13 | 12.5 | 17.7 | -4.71 |
| O=C(NCCN1CCCCCC1=O)c1n[nH]c(=O)c2ccccc12 | -2.33 | 15.6 | 17.8 | -3.89 | -11.1 | 2.13 | 6.42 | 27.5 | -6.8 | 9.76 | -3 |
| CCOc1ccc(-c2ccnc(CC)n2)cc1C(=O)O | 0.91 | 10.8 | -5.65 | 16.4 | 2.9 | -0.476 | 20 | -11.8 | 8.99 | -2.44 | -1.49 |
| O=C([C@@H]1CC[C@@H]2[C@@H](CCN2Cc2ccoc2)O1)N1CCCC1 | -5.35 | 13.5 | -5.44 | 27.1 | 0.684 | 4.71 | 17.9 | -10.1 | 7.53 | 13.6 | -3.6 |
| O=C1CCC2(CCN(c3ncc(F)cn3)CC2)N1CCN1CCCC1 | -2.97 | 7.79 | -0.558 | -6.43 | -2.07 | 1.94 | 21.4 | 12.5 | 1.06 | 3.85 | -7.84 |
| O=C(c1cccc2[nH]ncc12)N1CCCC1c1noc(C2CC2)n1 (configuration not stated) | 0.141 | 20.2 | 1.95 | -11.1 | -3.31 | 8.74 | 7.29 | 24.4 | 5.42 | 11.4 | -8.01 |
| CC(C)(CNC(=O)CCOc1cccc(F)c1)C(N)=O | -1.29 | 7.89 | 1.89 | 3.39 | -7.14 | 3.06 | 10.5 | 12 | 5.39 | 12.2 | -1.57 |
| Cc1ccc(S(=O)(=O)NC(=O)c2c(C)noc2C(C)C)cc1C | -2.23 | 10.5 | -4.09 | 2.28 | 1.07 | -3.55 | 10.6 | -1.83 | 3.19 | 10.4 | -1.79 |
| O=C(Nc1ccnc(OC2CCOC2)c1)c1cc(F)ccc1F (configuration not stated) | -5.45 | -1.39 | 2.94 | 5.39 | -1.65 | -2.65 | 11.6 | 2.19 | -5.26 | -10.3 | 9.81 |
| Cc1nc(CN2CC3(CCN(c4ncc(F)cn4)C3)CC2=O)cs1 (configuration not stated) | -1.99 | 0 | 8.52 | 6.6 | -0.69 | 1.94 | 0.348 | 7.34 | 3.17 | 8.97 | -4.69 |
| CC(=O)N(Cc1ncc(C(C)C)o1)C1CCN(Cc2nccn2C)C1 (configuration not stated) | -2.57 | 13.5 | -4.73 | 4.8 | 3.25 | -1.29 | 14.4 | -11.4 | 10.9 | 28.1 | -1.74 |
| Cc1cnc(CNc2c(F)cccc2-n2cccn2)o1 | 3.66 | 12.5 | -4.76 | 5.6 | -8.46 | 2.65 | 13.7 | 5.49 | 4.21 | 5.13 | 101 |
| CS(=O)(=O)NCc1cn2c(n1)CN(C(=O)c1ccc[nH]1)CC2 | -5.06 | 10.7 | 14.2 | 2.3 | -1.97 | 0.233 | 5.2 | 2.29 | 7.45 | 14.1 | -4.02 |
| N#Cc1ccc(CN2CCN(C(=O)C3CCC3)[C@@H]3CS(=O)(=O)C[C@@H]32)cc1 | -4.22 | 5.2 | 3.66 | 3.04 | -5.61 | -20.7 | 8.98 | 14.4 | 4.3 | 8.64 | -1.71 |
| Cc1n[nH]c(C)c1C1CCCN1C(=O)CNC(=O)C(C)(C)C (configuration not stated) | -0.905 | 8.22 | 0.299 | 14 | 2.74 | 20.9 | 11.5 | -2.46 | 0 | 5 | -4.49 |
| COCc1cccc(CNCc2c(C)nn(C)c2N(C)C)c1 | -6.8 | 18.9 | -21.5 | 9.53 | 7.64 | -4.01 | 12.4 | 4.56 | 7.39 | 23.5 | -13.6 |
| COc1cccc(COCC(=O)N2CCC(CC(N)=O)CC2)c1 | -3.54 | 7.89 | -1.04 | -0.0672 | -6.77 | 5.75 | 0.334 | 23.7 | 5.39 | 12.2 | -3.41 |
| COc1cccc(S(=O)(=O)NC(=O)COc2c(C)cccc2C)c1 | -5.17 | 7.79 | -10.1 | -4.14 | -2.81 | 2.13 | 6.08 | 10.3 | 0 | 12.2 | -4.1 |
| N#Cc1ccc(C(=O)N2CCC3(CC2)C(=O)Nc2ccccc23)cn1 | -4.93 | 8.11 | 0.0753 | 1.98 | -0.684 | 2.73 | 9.87 | 0.335 | 10.8 | 18.5 | -4.78 |
| Cc1nnc2n1CCN(C(=O)c1cc(C)n(-c3ccccn3)c1C)C2 | -5.88 | 13.2 | -9.47 | 3.77 | -1.03 | 3.6 | 17 | 4.26 | 4.43 | 13.6 | 2.79 |
